{"source": "PubChem BioAssay AID686921", "about": "(National Center for Advancing Translational Sciences (NCATS), 2013)", "note": "Values without a mark were called inactive. Active and inactive are the calls of the source. Calls come from the whole dose curve; as a rule, active = well fitted curve in the direction sought with a large enough effect; inconclusive = small, poorly fitted or top-dose-only effect, or another doubt; inactive = no such curve, though single readings can be large or run the other way."}
{"assay": "qHTS screen for inhibitors of ELG1-dependent DNA repair in human embryonic kidney (HEK293T) cells expressing luciferase-tagged ELG1: 5FU Viability Assay for probe SAR", "details": "HEK293T ELG1-luc, CellTiter-Glo viability, 16 h; series mostly up to 46.1 µM; activity change, negative = inhibition: at the top concentration", "excerpt": "Cancer cells divide rapidly compared to normal cells in the body. During cell division, cancer cells need to duplicate their genome by DNA replication. The failure of genome duplication leads to cancer cells' death. Therefore, inhibitors of DNA replication could specifically kill cancer cells. Based on this concept, many chemotherapeutic agents were developed and have been used to treat cancer patients. However, there are a limited number of agents available in the clinical setting, and some of those that do exist have low efficacy and severe side effects. Therefore, if we can find the compounds that effectively block DNA replication either by directly damaging DNA or by inhibiting other cellular mechanisms, the options for cancer treatment will be broadened. With this in mind, we developed a quantitative high-throughput ELG1-luciferase reporter gene assay. Small molecules that specifically block ELG1 function in response to DNA damage can be identified by monitoring the suppression of luciferase activity. Since ELG1 defines a pathway for repairing DNA damage, agents blocking ELG1 function can be used to sensitize cancer cells to chemotherapeutic agents whose mechanism of action involves the induction of DNA damage. Cytotoxicity of the active compounds in the ELG1 qHTS assay (AID 493107) was assessed using the CellTiter-Glo Luminescent Cell Viability Assay kit (Promega, USA). CellTiter-Glo measures the intracellular ATP present in metabolically active cells using Ultra-Glo as the luciferase to detect ATP levels. In brief, the luciferase in the buffer catalyzes the oxidation of luciferin to oxyluciferin and light which is dependent on ATP. […] DMSO and wells with media alone were used as positive and negative controls, respectively. Inactivity to this assay is the desirable outcome. NIH Molecular Libraries Probe Production Network [MLPCN] NIH Chemical Genomics Center [NCGC] MLPCN Grant: R03 MH092164 Assay Provider: Kyungjae Myung, NHGRI, NIH\nELG1-luc HEK293T cells will be seeded in 1536-well plates at a density of 2,000 cells/well. Approximately 5 hours after plating, compounds will be added to the plate by pin tool transfer and 5-fluorouridine will be added by FRD dispenser (final concentration of 5-fluorouridine =10 µM). 16 hours following the addition of the compounds, cell viability will be measured using CellTiter Glo.", "units": {"activity change, negative = inhibition": "%"}}
{"molecule": "COc1ccc(-c2ccc(Nc3nc(-c4ccncc4)nc4ccccc34)cc2F)cc1F", "activity change, negative = inhibition": 4.42}
{"molecule": "N#Cc1cnccc1-c1nc(Nc2ccc(F)c(F)c2)c2ccccc2n1", "activity change, negative = inhibition": 50.8}
{"molecule": "COc1ccc(Nc2nc(-c3ccncc3)nc3ccccc23)cc1F", "activity change, negative = inhibition": 0.644}
{"molecule": "Fc1cc(Nc2nc(-c3ccncc3)nc3ccccc23)ccc1C(F)(F)F", "activity change, negative = inhibition": 4.15}
{"molecule": "COc1nccc(-c2nc(Nc3ccc(F)c(F)c3)c3ccccc3n2)c1OC", "activity change, negative = inhibition": 6.79}
{"molecule": "Oc1ccc(Nc2nc(-c3ccncc3)nc3ccccc23)cc1F", "activity change, negative = inhibition": 21.5}
{"molecule": "O=[N+]([O-])c1ccc(-c2nc(Nc3ccc(F)c(F)c3)c3ccccc3n2)cc1", "activity change, negative = inhibition": -1.93}
{"molecule": "COc1cc(-c2nc(Nc3ccc(F)c(F)c3)c3ccccc3n2)ccn1", "activity change, negative = inhibition": 36}
{"molecule": "COc1cnccc1-c1nc(Nc2ccc(F)c(F)c2)c2ccccc2n1", "activity change, negative = inhibition": -5.9}
{"molecule": "Fc1ccc(-c2ccc(Nc3nc(-c4ccncc4)nc4ccccc34)cc2F)c(F)c1", "activity change, negative = inhibition": -9.69}
{"molecule": "Fc1ccc(Nc2nc(-c3ccncc3)nc3ccccc23)cc1F", "activity change, negative = inhibition": 57.5}
{"molecule": "Fc1ccc(-c2ccc(Nc3nc(-c4ccncc4)nc4ccccc34)cc2F)c(Cl)c1", "activity change, negative = inhibition": -26.9}
{"molecule": "Fc1cc(-c2nc(Nc3ccc(F)c(F)c3)c3ccccc3n2)ccn1", "activity change, negative = inhibition": 22.8}
{"molecule": "N#Cc1cc(-c2nc(Nc3ccc(F)c(F)c3)c3ccccc3n2)ccn1", "activity change, negative = inhibition": 3.09}
{"molecule": "Cc1noc(C)c1-c1ccc(Nc2nc(-c3ccncc3)nc3ccccc23)cc1F", "activity change, negative = inhibition": -90.5}
{"molecule": "Fc1ccc(-c2nc(-c3ccncc3)nc3ccccc23)cc1F", "activity change, negative = inhibition": -9.33}
{"molecule": "Fc1cc(Nc2nc(-c3ccncc3)nc3ccccc23)ccc1-c1cccnc1", "activity change, negative = inhibition": -10.6}
{"molecule": "COc1cc(Nc2nc(-c3ccncc3)nc3ccccc23)ccc1Cl", "activity change, negative = inhibition": 2.26}
{"molecule": "Fc1cc(Nc2nc(-c3ccncc3)nc3ccccc23)ccc1-c1cccc(OC(F)F)c1", "activity change, negative = inhibition": -3.5}
{"molecule": "c1ccc2c(Nc3ccn[nH]3)nc(-c3ccncc3)nc2c1", "activity change, negative = inhibition": -25.2}
{"molecule": "O=c1cc(-c2nc(Nc3ccc(F)c(F)c3)c3ccccc3n2)cc[nH]1", "activity change, negative = inhibition": 31.2}
{"molecule": "Fc1cc(Nc2nc(-c3ccncc3)nc3ccccc23)ccc1N1CCNCC1", "activity change, negative = inhibition": -13.6}
{"molecule": "COc1ccc(-c2nc(Nc3ccc(F)c(F)c3)c3ccccc3n2)cc1", "activity change, negative = inhibition": -12.5}
{"molecule": "Fc1cc(Nc2nc(-c3ccncc3)nc3ccccc23)ccc1-c1cccc(C(F)(F)F)c1", "activity change, negative = inhibition": -24.6}
{"molecule": "Cc1cc(-c2nc(Nc3ccc(F)c(F)c3)c3ccccc3n2)cc(C)n1", "activity change, negative = inhibition": 30.7}
{"molecule": "Fc1ccc(Nc2nc(-c3ccncc3F)nc3ccccc23)cc1F", "activity change, negative = inhibition": 29.9}
{"molecule": "CN1CCN(c2ccc(Nc3nc(-c4ccncc4)nc4ccccc34)cc2F)CC1", "activity change, negative = inhibition": 11.4}
{"molecule": "Cc1cc(-c2nc(Nc3ccc(F)c(F)c3)c3ccccc3n2)ccn1", "activity change, negative = inhibition": 22.7}
{"molecule": "Fc1cccc(Nc2nc(-c3ccncc3)nc3ccccc23)c1", "activity change, negative = inhibition": 20.6}
{"molecule": "COC(=O)c1ccc(Nc2nc(-c3ccncc3)nc3ccccc23)cc1OC", "activity change, negative = inhibition": 34}
{"molecule": "Fc1cc(Nc2nc(-c3ccncc3)nc3ccccc23)ccc1OCC(F)(F)F", "activity change, negative = inhibition": 20.7}
{"molecule": "COc1cc(-c2nc(Nc3ccc(F)c(F)c3)c3ccccc3n2)cc(OC)n1", "activity change, negative = inhibition": 18.8}
{"molecule": "Fc1cc(Nc2nc(-c3ccncc3)nc3ccccc23)ccc1-c1cccc(OC(F)(F)F)c1", "activity change, negative = inhibition": -29.3}
{"molecule": "COc1cc(Nc2nc(-c3ccncc3)nc3ccccc23)ccc1N1CCN(C)CC1", "activity change, negative = inhibition": 4.29}
{"molecule": "Fc1cc(Nc2nc(-c3ccncc3)nc3ccccc23)ccc1N1CCCCC1", "activity change, negative = inhibition": -92.1}
{"molecule": "Fc1cc(Nc2nc(-c3ccncc3)nc3ccccc23)ccc1-c1cn[nH]c1", "activity change, negative = inhibition": 30.4}
{"molecule": "Cc1cnccc1-c1nc(Nc2ccc(F)c(F)c2)c2ccccc2n1", "activity change, negative = inhibition": 30.7}
{"molecule": "COc1cc(Nc2nc(-c3ccncc3)nc3ccccc23)ccc1F", "outcome": "inactive"}
{"molecule": "Cc1nc2ccc(Nc3nc(-c4ccncc4)nc4ccccc34)cc2s1", "activity change, negative = inhibition": 30.3}
{"molecule": "Fc1cc(Nc2nc(-c3ccncc3)nc3ccccc23)ccc1-c1cc(F)c(F)c(F)c1", "activity change, negative = inhibition": 9.22}
